Hit rate of the full screen: of about 2,800 compounds, fewer than 10 were called active. A selection follows. Values without a mark were called inactive. The call rests on the fitted dose curve; in most records, active means well fitted curve in the direction sought with a large enough effect; inconclusive means small, poorly fitted or top-dose-only effect, or another doubt; inactive means no such curve, though single readings can be large or run the other way.

Chain of Metallo-beta-lactamase type 2 (Klebsiella pneumoniae) (C7C422 whole entry, looked up): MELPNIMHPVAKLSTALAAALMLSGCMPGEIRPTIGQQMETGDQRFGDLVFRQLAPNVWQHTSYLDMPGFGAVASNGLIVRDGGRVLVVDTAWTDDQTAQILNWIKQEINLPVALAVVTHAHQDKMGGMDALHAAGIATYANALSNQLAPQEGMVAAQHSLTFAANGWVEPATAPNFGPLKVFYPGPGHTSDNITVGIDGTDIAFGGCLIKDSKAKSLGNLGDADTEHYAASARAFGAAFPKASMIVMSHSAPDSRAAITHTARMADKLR

The assay addresses Metallo-beta-lactamase type 2 (Klebsiella pneumoniae) (UniProt C7C422). Put plainly: qHTS to identify inhibitors of the New Delhi Metallo-beta-lactamase (NDM): Meropenem screen against the machine-based learning selections. Further: % of control where 0% means no effect. As to conditions: Purified NDM-1, meropenem hydrolysis, absorbance 300 nm; series mostly up to 38.4 µM; activity change, negative = inhibition: at the top concentration. The text has this:
Assay Submitter (PI): James Inglese Ph.D., Patricia Dranchak Ph.D., Mahesh Aitha Ph.D. Assay Development and Screening Technology Laboratory (ADST) National Center for Advancing Translational Sciences (NCATS), Rockville, MD National Institute of Health (NIH), Bethesda, Maryland The metallo-beta-lactamases (MBL) are a main antibiotic resistance mechanism evolved by bacteria. There is an urgent clinical need for MBL inhibitors to mitigate this growing threat. To support a machine-based learning study, qHTS has been used to experimentally test inhibitors identified by prediction tools.
PROTOCOL TABLE (as described by Inglese et al., 2007) SEQUENCE No. (e.g., 1, 2, 3, etc.); […] (e.g., enzyme, Incubation, Reagent, etc.); VALUE; DESCRIPTION Primary Screen 1; NDM-1; 4 uL of 3 nM enzyme [2 nM final] in 50 mM HEPES (pH 7.0), 1 uM […], 0.01% Tween20; Use BioRaptr to dispense into two sets of Aurora black, clear bottom high base 1536-well plates 2; Compounds; 23 nL; Use Pin Tool (Wako) to transfer DMSO control and library compounds in DMSO 3; Incubate; >30 min 4a; Reagent; 2 uL of 50 uM nitrocefin [16.7 uM final] to one set of assay plates 4b; Reagent; 2 uL of 150 uM meropenem [50 uM final] to second set of assay plates 5a; Incubate; 15 min 5b; Incubate; 30 min 6a; Detector; Absorbance at 485 nm (bandwidth = 5 nm, 25 flashes/well) on Tecan Infinity 6b; Detector; Absorbance at 300 nm (bandwidth = 5 nm, 25 flashes/well) on Tecan Infinity NOTES (numbers refer to sequence above) 1; Column 1 of each plate received assay buffer without enzyme and columns 2-48 received enzyme for a final assay concentration of 2 nM. 2; Control plate contained DMSO in columns 1, 2, 3, and 4. 3; Compound interaction with enzyme. 4; Nitrocefin and meropenem substrates were prepared in the same assay buffer as step 1 for a final assay concentration of 16.7 uM and 50 uM, respectively, and added to all wells across respective sets of assay plates. 5; Default reader settings were applied for absorbance read at 485 nm (nitrocefin) or 300 nm (meropenem), bandwidth = 5 nm, 25 flashes/well. References: Inglese J, Shamu CE, Guy RK. 2007. Reporting data from high-throughput screening of small-molecule libraries. Nat Chem Biol. doi:10.1038/nchembio0807-438 Yasgar A, Shinn P, Jadhav A, Auld D, Michael S, Zheng W, Austin CP, Inglese J, Simeonov A. 2008. Compound Management for Quantitative High-Throughput Screening. J Lab Autom 13:79 - 89. doi:10.1016/j.jala.2007.12.004
As to `COC(=O)c1ccc2c(c1)nc1n2[C@@H](CNC(=O)NC2CCCCC2)COC1`, the “activity change, negative = inhibition” value was -0.992% [at 57.5 µM].
The value for `COc1cccc(CN[C@@H]2CCC[C@@H](C(=O)NC3CCOCC3)CC(=O)N(C)C2)c1` was 1.5% [at 57.5 µM]; that for `COCCNC(=O)[C@H]1CCC[C@H]1NC(=O)c1ccc(OC)cc1` was 0.0448%.
In the case of `CCS(=O)(=O)N1CCC(Cc2nc(-c3cccnc3)n[nH]2)C1` (stereo unspecified), the “activity change, negative = inhibition” value was 0.912%.
The result for `C=CCc1cc(C2CC(=O)Nc3[nH]ncc32)cc(OCC)c1OC` (stereo unspecified) reads 1.43%; that for `O=C1CC(c2ccccc2)N(C(=O)C2CC2)CCCN(C(=O)NCc2ccccc2)CCN1` (stereo unspecified), 0.78%.
The result for `O=C(NC[C@H]1OC[C@@H](NCc2cnc[nH]2)[C@@H]1O)C1CCCC1` reads 10.9% [at 57.5 µM]; that for `COc1cccc(-c2cnc3[nH]cc(CC(=O)NCc4cccnc4)c3c2)c1`, -0.122% [at 57.5 µM]; that for `Cn1ccc(NC(=O)c2cnc3c(c2)N([S+](=O)([O-])c2cccnc2)CCC3)n1`, 3.56% [at 57.5 µM].
Regarding `CCOc1cc(=O)n2c(c1C(=O)N1CCN(c3ccc(F)cc3)CC1)CCCC2`, the “activity change, negative = inhibition” value was 2.67%.
The value for `CC1=C[C@@H](CNC(=O)Cc2ccccc2)[C@H](C(C)C)C[C@H]1Cc1nc2ccncc2[nH]1` was 49.5% [at 57.5 µM]; that for `Oc1ccccc1CN1CCNc2cnc(-c3ccccc3)cc2C1` was 10.3% [at 57.5 µM].
As to `CN1C(=O)[C@@H]2C[C@@H](O)CN2C2(CN(CC3CCCCC3)C2)C1=O`, the “activity change, negative = inhibition” value is -2.35% [at 57.5 µM].
For the compound `O=C(O)c1cccc(CN2CCN(c3ccc4nccn4n3)CC2)n1`, the “activity change, negative = inhibition” value is 52.5%.
As for `CCn1ccc(C(=O)N2CC(c3nnc(-c4ccc(C)cc4)o3)C3(CCOCC3)C2)n1` (stereo unspecified), the “activity change, negative = inhibition” value was -0.487%.
The result for `O=C(Nc1ccsc1)N[C@H]1C[C@H]2C(=O)NC[C@@H](CCC(=O)N3CCCCC3)N2C1` reads 6.97% [at 57.5 µM]; that for `O=C(Cc1ccccc1F)N1CCC(Oc2ncccc2C(=O)N2CCCCC2)C1` (stereo unspecified), -2.69%.
As for `CC1=C[C@@H](CNCc2ccncc2)[C@H](C(C)C)C[C@H]1Cc1nnc(-c2ccc(C)cc2)o1`, the “activity change, negative = inhibition” value is 0.0973% [at 57.5 µM].
As for `Cc1ccccc1-c1[nH]nc2ncc(-c3ccccc3O)nc12`, the “activity change, negative = inhibition” value is 0.134% [at 57.5 µM].
`CN1CCCC2(CCN(S(=O)(=O)c3ccc(F)c(F)c3F)C2)C1=O` (stereo unspecified): the “activity change, negative = inhibition” value is -0.416%.
`CN1CCC(N2CCC[C@H]2C(=O)NCc2cc3n(n2)CCCNC3)CC1`: the “activity change, negative = inhibition” value was 44.8%.
The value for `O=C(O)C1(Oc2ccc3ccccc3c2)CCN(Cc2ccsc2)CC1` was -0.232%; that for `COc1cccc(CN2CCCC3(CCN(C(=O)c4ccc(OC)nc4OC)C3)C2)c1` (stereo unspecified) was -0.954%.
Regarding `COc1ccc(-c2noc([C@@H]3C[C@@H](O)CN3Cc3ncc[nH]3)n2)cc1`, the “activity change, negative = inhibition” value was -1.76% [at 57.5 µM].
Turning to `CC(C)(O)CCc1cccc(C(=O)NCCNc2cccnc2)c1`, the “activity change, negative = inhibition” value was 6.29%.
The result for `COc1cccc(S(=O)(=O)N2C[C@@H](C)[C@](O)(C3CCC3)C2)c1` reads -1.22%; that for `O=C(O)[C@@H]1CN(C(=O)c2ccc(=O)[nH]c2)C[C@H]1c1ccc2c(c1)OCO2`, 4.89%.
The result for `COC[C@H]1CCCN1Cc1nc(C2(O)CCN(Cc3ccccc3O)CC2)cs1` reads 38.3% [at 57.5 µM]; that for `O=C(NCc1ccccc1)N1CCCCC1c1nc(-c2cnccn2)n[nH]1` (stereo unspecified), 32.3%; that for `CN1CC2(CCN(C(=O)c3ccccc3-c3nn[nH]n3)CC2)CC1C(=O)O` (stereo unspecified), 57.1%.
For `Nc1ccsc1C(=O)N[C@H](Cc1ccncc1)C1CC(O)C1` (stereo partly specified), the “activity change, negative = inhibition” value was 49.4%.
For the compound `O=C(NC[C@H]1O[C@@H](CC(=O)N2CCOCC2)[C@H](O)[C@@H]1O)Nc1ccc(F)cc1F`, the “activity change, negative = inhibition” value is 8.7% [at 57.5 µM].
`CCn1nc(C)cc1C(=O)N1CCOC[C@H](Oc2cccnc2)C1`: the “activity change, negative = inhibition” value was -2.79% [at 57.5 µM].
Consider `O=c1n(-c2ccc([N+](=O)[O-])cc2)nc2n1CCN(Cc1cccc3ccccc13)C2`, for which the “activity change, negative = inhibition” value was 6.62%.
The result for `Cn1cccc1C(=O)N1CC[C@H](NC(=O)NC2CCCCC2)[C@H]1C(=O)N1CCC[C@@H]1C(N)=O` reads 1.12%.
As for `N#Cc1ccc(C(=O)N2C[C@@H]3C[C@H](C2)c2c(/C=C/c4ccc(Cl)cc4)ccc(=O)n2C3)cc1`, the “activity change, negative = inhibition” value was -0.813%.
Regarding `NC(=O)C1(N2CCCCC2)CCN(Cc2cc3n(n2)CCNC3)CC1`, the “activity change, negative = inhibition” value is 58.6%.
The result for `CC(C)(CO)CNC(=O)c1cnc2c(c1)N([S+](=O)([O-])c1cccnc1)CCC2` reads 2.99% [at 57.5 µM].
For `Cc1nn(C)c2ncc(C(=O)O)c(NC3CC(c4cc(=O)[nH]cn4)C3)c12` (stereo unspecified), the “activity change, negative = inhibition” value is 7.09%.
On to `Oc1cccc(CN2CCCC23CCN(c2ccc(C(F)(F)F)cn2)CC3)c1`, for which the “activity change, negative = inhibition” value is -0.547%.
Turning to `O=C(O)CCC(=O)N[C@H]1CCN2C(=O)c3cc(-c4ccc(Cl)cc4)ccc3NC(=O)[C@H]12`, the “activity change, negative = inhibition” value was 12.6% [at 57.5 µM].

The values above are taken from PubChem BioAssay AID1794842 (National Center for Advancing Translational Sciences (NCATS), 2023).
